Screening results: PubChem BioAssay, National Center for Advancing Translational Sciences (NCATS)
Most compounds without a hit are left out; they make up all but 14% or so of the library.
Sm TGR block – S. mansoni TGR enzyme inhibition; Q962Y6; purified TGR, DTNB reduction, TNB absorbance 405 nm; Potency, µM (series often up to 114 µM), usual class: inhibitors; 360,000 tested, 3% active; AID 485364; further: nearly all actives have a fitted effect of over 60% in size
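TGR 20 nM + NADPH 100 uM (dispensed conc.), cpd preinc 15 min RT; start with NADPH (500 uM addition) then DTNB (15 mM addition). Kinetic TNB absorbance, 405 nm filter. Four-parameter Hill fit across titration.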
Pf growth 48h – inhibits P. falciparum growth in the first generation, 48 h | 310,000 tested, 5.9% active | Potency, µM (series often up to 28.7 µM), most hits filed as inhibitors | AID 504832 | P. falciparum luciferase growth in erythrocytes, 48 h
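Luciferase-expressing parasites in RBCs, 2% Hct / 0.1% parasitemia final; RPMI 1640 + 0.5% Albumax; 37 C, 5% CO2, one generation; luminescence read-out, lower signal = inhibition.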
Pf growth 96h – P. falciparum growth inhibition at 96 hours | P. falciparum luciferase reporter growth, 96 h | Potency, µM (titrated, usually from 28.7 µM), hits mostly inhibitors | 320,000 tested, 6.9% active
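P. falciparum expressing integrated firefly luciferase grown in erythrocytes (2% hematocrit, 0.05% parasitemia final) with compounds for 96 hours at 37 C, 5% CO2. Growth inhibition read as loss of luminescence after adding luciferase detection reagent.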
Giardia FBPA inh – inhibitors of Giardia lamblia fructose-1,6-bisphosphate aldolase | A8B2U2 | purified Giardia FBPA | Potency, µM (top dose mostly 59.6 µM), most hits filed as inhibitors | 290,000 tested, 0.71% active | AID 2451; further: nearly all actives have a fitted effect of over 55% in size
Target sequence (A8B2U2 whole entry, looked up): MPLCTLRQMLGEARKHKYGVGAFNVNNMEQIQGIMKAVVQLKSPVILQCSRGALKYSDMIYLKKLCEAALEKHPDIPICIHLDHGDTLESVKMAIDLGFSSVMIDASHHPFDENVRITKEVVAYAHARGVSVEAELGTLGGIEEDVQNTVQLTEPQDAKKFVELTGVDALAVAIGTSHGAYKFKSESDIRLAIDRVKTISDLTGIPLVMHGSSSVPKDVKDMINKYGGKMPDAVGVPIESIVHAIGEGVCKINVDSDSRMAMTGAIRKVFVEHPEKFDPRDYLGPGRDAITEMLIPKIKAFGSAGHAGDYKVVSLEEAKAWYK
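Giardia FBPA (40 nM reagent) was preincubated 10 min at RT with compound (up to 57.5 uM final), then substrate plus GAPDH/TPI/NAD/arsenate coupling system with diaphorase/resazurin was added; resorufin fluorescence (525/598 nm) was read after 20 min.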
HCMV inh – human cytomegalovirus inhibition | HFF cells, HCMV-luciferase reporter, 72 h; hits give low values | activity change, negative = inhibition, % at 57.5 µM | 410,000 tested, 4.5% active | AID 1259415; in the data active means activity change below about -60%; inconclusive means no clear call, values can overlap the other calls; inactive means above about -39%
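Compounds were evaluated in HFFs infected with an HCMV luciferase reporter virus (MOI 1 PFU/cell). Luciferase in lysates collected 72 h post infection served as the replication measure.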
Each line names hits and unclear results; the compound was inactive in the other large screens. Unless noted, the call rests on the fitted dose curve; in most records, active means well fitted curve in the direction sought with a large enough effect; inconclusive means small, poorly fitted or top-dose-only effect, or another doubt; inactive means no such curve, though single readings can be large; an effect the other way counts as inactive or inconclusive.

CCCNC(=O)c1cc(S(=O)(=O)N2CCCCC2)ccc1N1CCOCC1	Pf growth 48h inconclusive (no result: Giardia FBPA inh)
CN1/C(=C\C=N\NC(=O)c2ccc(O)cc2)C(C)(C)c2ccccc21	Pf growth 96h inconclusive, HCMV inh -90
CC1Cc2nc(SCC(=O)NCC3CCCO3)n(-c3ccc(F)cc3)c(=O)c2S1 (centres undefined)	Pf growth 48h 8.3µM, Pf growth 96h 3.7µM
Cc1nn(C)c(C)c1S(=O)(=O)N(CC(=O)N1CCc2ccccc21)c1ccc(C(C)C)cc1	Pf growth 96h inconclusive (no result: Pf growth 48h)
COc1ccc(/C=C2\Sc3ccc(C(=O)NCCN4CCCCCC4)cc3N(C)C2=O)cc1	Pf growth 48h 3.3µM
CCc1cc2cc(C(=O)Nc3ccc(C)cc3)sc2s1	Pf growth 48h inconclusive, Pf growth 96h 2.33µM, HCMV inh -67.5
COc1cccc(NC(=O)C(NCCC(C)C)c2ccccc2)c1 (centres undefined)	Pf growth 96h inconclusive (no result: Pf growth 48h)
CCOc1ccc(CCN2C(=O)C(=O)N([C@@H](Cc3ccc(O)cc3)CN3CCC[C@H]3CN3C(=O)C(=O)NC[C@@H]3Cc3ccccc3)C[C@@H]2Cc2ccc(O)cc2)cc1	none (no result: Sm TGR block, Pf growth 48h, Pf growth 96h, Giardia FBPA inh)
Cc1ccc(-n2nc3ccc(NC(=S)NC(=O)/C=C/c4ccco4)cc3n2)cc1	Pf growth 96h 1.9µM, HCMV inh -68
Cc1cccc(C)c1NC(=O)C[n+]1cc(-c2ccccc2)n2c1CCC2	Pf growth 48h inconclusive, Pf growth 96h 12µM
CCOC(=O)CNC(=O)Cn1c(C)cc2ccccc2c1=O	none
CS(=O)(=O)c1ccc(Sc2nc3ccccc3s2)c([N+](=O)[O-])c1	Sm TGR block inconclusive, Pf growth 48h 13µM, Pf growth 96h inconclusive (no result: HCMV inh)
CC(C)(C)c1ccc(/C=N/NC(=S)NCc2ccccc2)cc1	Pf growth 48h inconclusive
N#Cc1c(NC(=O)c2ccc([N+](=O)[O-])o2)sc2c1CCC2	Sm TGR block 35.5µM, Giardia FBPA inh inconclusive, HCMV inh inconclusive
O=C(C1=C[C@H](c2ccc3c(c2)OCO3)C[C@H](OCCCCO)O1)N1CCN(Cc2ccc3c(c2)OCO3)CC1	Pf growth 48h inconclusive, Pf growth 96h inconclusive
CCOCCOC(=O)c1[nH]c2c(c1C)C(=O)CC(c1ccc(N(C)C)cc1)C2 (centres undefined)	Pf growth 48h inconclusive
O=C(Nc1ccccc1C(=O)Nc1ccccc1C(=O)O)c1ccccc1	Pf growth 96h inconclusive, HCMV inh -60.2 (no result: Pf growth 48h)
CC1Nc2ncnc(N3CCN(c4ccccc4)CC3)c2N(Cc2ccccc2)C1=O (centres undefined)	Pf growth 48h inconclusive, Pf growth 96h inconclusive (no result: Giardia FBPA inh)
COC(=O)C1=C(C)N(CCc2ccc(OC)c(OC)c2)C(=O)/C1=C\c1ccc(O)cc1	Sm TGR block 28µM, Pf growth 48h 12µM, Giardia FBPA inh inconclusive, HCMV inh inconclusive
Cc1ccc(CNC(=O)C2CCN(S(=O)(=O)c3ccc4c(c3)CC(C)N4C(=O)C3CC3)CC2)cc1 (centres undefined)	none
Cc1nn(Cc2ccccc2)c(C)c1NC(=O)c1noc2c1CCc1ccccc1-2	none (no result: Pf growth 48h, HCMV inh)
COc1cccc(-c2nccc(NCc3ccccc3)n2)c1	none (no result: Sm TGR block, Pf growth 48h, Pf growth 96h, HCMV inh)
COc1ccc(NC(=O)N2CCCC2C(=O)Nc2ccccc2F)cc1 (centres undefined)	Pf growth 96h 2.6µM
O=C(Nc1ccccc1C(=O)Nc1nnc(C(F)(F)F)s1)c1ccccc1Cl	Pf growth 48h inconclusive, Pf growth 96h 4.65µM, HCMV inh -102.7
O=C(CCCN1C(=O)c2cccc3cccc(c23)C1=O)N1CCN(c2ccccn2)CC1	none
COc1ccc(/C=N/NC(=O)CN(CCc2ccccc2)S(=O)(=O)c2ccc(NC(C)=O)cc2)cc1OC	Pf growth 48h inconclusive, Pf growth 96h 9.28µM
O=S(=O)(c1ccc2ccccc2c1)N1CCN(C(=S)Nc2ccc(F)c(Cl)c2)CC1	Pf growth 48h 1µM, Pf growth 96h 0.33µM, HCMV inh inconclusive
COc1ccc(CCNC(=O)c2ccc(Nc3nc4ccccc4n4nnnc34)cc2)cc1OC	HCMV inh -114 (no result: Pf growth 48h, Pf growth 96h, Giardia FBPA inh)
O=C(Cn1cc(S(=O)(=O)N2CCN(c3ccccc3F)CC2)c2ccccc2c1=O)Nc1ccc(F)cc1Cl	none (no result: Pf growth 48h, Pf growth 96h, Giardia FBPA inh)
Cc1c(C(=O)OCCOc2ccccc2)[nH]c2c1C(=O)CCC2	HCMV inh -79 (no result: Pf growth 48h)
COc1ccc(C(=O)NC(=S)Nc2ccc(CN3CCCCC3)cc2)cc1Cl	Sm TGR block 40µM, Pf growth 48h inconclusive, HCMV inh inconclusive
CC(C)c1ccc(NC2(C#N)C(=O)Nc3ccccc32)cc1 (centres undefined)	HCMV inh -72 (no result: Pf growth 96h, Giardia FBPA inh)
Clc1ccccc1OCc1nnc2n1CCCCC2	none
OC(COc1ccccc1)CN1CCCCC1 (centres undefined)	none (no result: Sm TGR block, Pf growth 48h, Pf growth 96h, Giardia FBPA inh)
O=C(CN1C(=O)c2cccnc2Oc2ccc(Cl)cc21)NCCCc1ccccc1	Pf growth 48h inconclusive (no result: Giardia FBPA inh)
Cc1ccc(Cl)cc1N1CCN(C(=O)CCCn2c(=O)c3cccn3c3cccnc32)CC1	Pf growth 48h inconclusive, Pf growth 96h inconclusive
Clc1ccc(-n2c(SC/C=C/c3ccccc3)nnc2-c2cccnc2)cc1	Pf growth 48h 12µM (no result: Pf growth 96h)
O=S(=O)(c1ccc(Cl)cc1)N1CCN(C(=S)Nc2ccccc2F)CC1	Pf growth 48h 0.93µM, Pf growth 96h inconclusive
NS(=O)(=O)c1ccc(NC(=S)NC(=O)c2ccco2)cc1	Sm TGR block 56µM, Pf growth 48h inconclusive, Giardia FBPA inh inconclusive
CC(=O)Oc1ccc(C23c4ccccc4C2(OC(C)=O)c2cc(OC(C)=O)ccc23)cc1 (centres undefined)	HCMV inh -70 (no result: Sm TGR block, Pf growth 48h, Pf growth 96h, Giardia FBPA inh)
O=C(NCc1ccco1)C(=O)N1CCCC1	none
O=C(Nc1ccc(Cl)cc1)c1nc[nH]c1C(=O)NCc1ccccc1	Pf growth 96h inconclusive, HCMV inh -74 (no result: Giardia FBPA inh)
CCCOc1cccc(-c2cc(-c3n[nH]c(=S)n3CC)c3ccccc3n2)c1	Pf growth 48h 10µM, Pf growth 96h 3.7µM
